Assay results reported in PubChem BioAssay (NCI).
Compounds without any hit were thinned out: in the full panel of roughly 79,000, 15% have a hit. No stated cut-off is given here; in the data, active means growth inhibition above about 70%; inactive means the rest.

Experiments:
[1] = NCI Yeast Anticancer Drug Screen. Data for the rad50 strain (AID 155);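 further: 0% = growth of vehicle-only cultures of the same strain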; settings: S. cerevisiae rad50 strain growth inhibition; at 50.0 µM; hits give high values
Procedure, shortened: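 Compounds were tested on a yeast strain with an engineered DNA damage repair alteration; the reported value is growth inhibition normalised to vehicle treatment.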

[2] = NCI Yeast Anticancer Drug Screen. Data for the mec2-1 strain (AID 157); settings: S. cerevisiae mec2-1 strain, at 50.0 µM, hits give high values
Procedure, shortened: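 mec2-1 yeast strain, carrying an alteration in DNA damage repair or cell cycle control, was exposed to compounds; growth inhibition was measured relative to vehicle-treated controls.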

[3] = NCI Yeast Anticancer Drug Screen. Data for the sgs1 mgt1 strain (AID 161);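 further: 0% = growth of cultures given vehicle only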; settings: S. cerevisiae sgs1 mgt1 strain, at 50.0 µM, hits give high values
Procedure, shortened: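 This yeast growth screen uses a strain with defined DNA-repair lesions; compound-treated growth is compared with vehicle-treated growth.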

[4] = NCI Yeast Anticancer Drug Screen. Data for the cln2 rad14 strain (AID 165);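 further: 0% = growth equal to vehicle treated cultures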; settings: S. cerevisiae cln2 rad14 strain, at 50.0 µM, hits give high values
Procedure, shortened: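 Yeast carrying cln2 and rad14 alterations (cell cycle control and DNA damage repair) were exposed to compounds. Growth inhibition was measured against vehicle-treated controls.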

[5] = NCI Yeast Anticancer Drug Screen. Data for the bub3 strain (AID 167); settings: S. cerevisiae bub3 mutant strain, at 50.0 µM, hits give high values
Procedure, shortened: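 Growth of a checkpoint-deficient yeast mutant is measured after compound exposure. Values represent inhibition relative to vehicle.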

[6] = NCI Yeast Anticancer Drug Screen. Data for the mlh1 rad18 strain (AID 175); settings: S. cerevisiae mlh1 rad18 strain growth inhibition; at 50.0 µM; hits give high values
Procedure, shortened: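 Growth inhibition of the yeast strain was measured after compound exposure and expressed relative to vehicle-treated controls. The strain carries defined defects in DNA damage repair.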

Measured: growth inhibition

CN(NC(=O)c1ccco1)C1=NCCCCN1
inactive: [1] -11.8% | [2] -10.6% | [3] -15.3% | [4] -16.6% | [5] -10.2% | [6] 0.3%

CC(C)CCCC(C)C1CCC2C3CC=C4CC(OC(=O)Nc5ccc(S(=O)(=O)N6CCCCC6)cc5)CCC4(C)C3CCC12C (centres undefined)
inactive: [1] 2.3% | [2] 2.45% | [3] 1.65% | [4] -5.8% | [5] -3.75% | [6] 6.45%

Nc1ccc(C(=O)CC(N)C(=O)O)cc1O (centres undefined)
inactive: [1] -9.7% | [2] 21.4% | [3] -6.9% | [4] -17.9% | [5] 6.95% | [6] 11.3%

CCOC(=O)c1ccc(Cl)cc1
inactive: [1] -14% | [2] -16.8% | [3] -25.1% | [4] -23.8% | [5] -30.8% | [6] -25.1%

O=C(O)c1cccc2c1CCCC2
inactive: [1] -2.7% | [2] 7.35% | [3] -21.6% | [4] 0.05% | [5] -11.6% | [6] 8.05%

CCOC(C)=C(C#N)C#N
inactive: [1] 8.9% | [2] -9.4% | [3] 8.95% | [4] -7.85% | [5] -10.2% | [6] 4.9%

COc1ccc(C(=O)c2ccc(C)c3c(C)cccc23)cc1
inactive: [1] 4.5% | [2] -9.55% | [3] 4.9% | [4] -16.6% | [5] -7.9% | [6] 4.85%

Cc1cc(C)c2ccc(NN=O)nc2n1
inactive: [1] 11.4% | [2] 9.75% | [3] 18.9% | [4] 19.1% | [5] 13.2% | [6] 25.7%

COc1cccc(NC(=O)N/C(=C/c2ccc(N(CCC#N)CCC#N)cc2)NC(=O)c2cc([N+](=O)[O-])ccc2Cl)c1
inactive: [1] 30.8% | [2] 16% | [3] -3.15% | [4] -10.1% | [5] -6.8% | [6] 36.5%

O=Cc1cccc2[nH]ccc12
inactive: [1] 5.9% | [2] -7.95% | [3] 13% | [4] -4.6% | [5] 7.85% | [6] 3.25%

CCOC(=O)C1=C(C(=O)C(C)(C)C)C(c2ccc([N+](=O)[O-])cc2)C(C(=O)C(C)(C)C)=C(C(=O)OCC)N1
inactive: [1] 31.1% | [2] 21.4% | [3] 9.4% | [4] 27.4% | [5] 6.2% | [6] 14.3%

CCOC(=O)C(O)Cc1cnc2ccccc2n1 (centres undefined)
inactive: [1] -1.45% | [2] -13.3% | [3] -12.3% | [4] -13.3% | [5] -11.1% | [6] 7.55%

Cc1cc2nc(C(C)C(=O)c3ccc(Cl)cc3)c(=O)[nH]c2cc1C (centres undefined)
inactive: [1] -12.1% | [2] -12.7% | [3] -0.9% | [4] 0.5% | [5] -24.4% | [6] -3.9%

CC(=O)Oc1ccc(C2CC(=O)N(CCN(C)C)C2=O)cc1 (centres undefined)
inactive: [1] 0.2% | [2] 30.2% | [3] -0.5% | [4] -6.35% | [5] 14.2% | [6] -2.1%

COc1cc(Cn2c(=S)ss/c2=N\C(=S)N(C)C)cc(OC)c1OC
inactive: [1] 1.7% | [2] 4.45% | [3] -0.4% | [4] 6.45% | [5] -2.25% | [6] -12%

O=c1[nH]cc([N+](=O)[O-])c(=O)[nH]1
inactive: [1] 14.3% | [2] 13.1% | [3] 8.25% | [4] 14.7% | [5] 16.9% | [6] 11.2%

CC(C)CC(C#N)C(=O)O (centres undefined)
inactive: [1] -1.45% | [2] -1.95% | [3] -5.15% | [4] 5.45% | [5] -4.35% | [6] 2.1%

CN(C)CC1CCCC/C1=N\OC(=O)c1ccccc1 (centres undefined)
inactive: [1] -6.9% | [2] -13.8% | [3] 4.15% | [4] 6.25% | [5] 5.8% | [6] 8.1%

Oc1ccc(Br)cc1C(c1ccc2c(c1)OCO2)N1CCOCC1 (centres undefined)
inactive: [1] 8.65% | [2] 14.3% | [3] -7.8% | [4] 14.4% | [5] 1.45% | [6] 15.5%

CCCCC#CCC#Cc1ccccc1
inactive: [1] -4.3% | [2] 5.25% | [3] 6.85% | [4] 23.2% | [5] -10.9% | [6] 10.1%

Cc1ccc(S(=O)(=O)NN=C2CCCCC2)cc1
inactive: [1] -3.45% | [2] -11.4% | [3] -1.3% | [4] -19.4% | [5] -14.5% | [6] -11.8%

Cc1cccc(NC(=O)/C=C/C(=O)O)c1
inactive: [1] -31.9% | [2] -41% | [3] -17.9% | [4] -20.9% | [5] -29.6% | [6] -45.1%

O/N=C1\CC2CC1C1CC3(CC3)C21 (centres undefined)
inactive: [1] -6.85% | [2] -9.6% | [3] -0.15% | [4] -0.9% | [5] -22.2% | [6] 20.6%

COc1nc(NC2OC(CO)C(O)C(O)C2O)c(/C=N/O)c(=O)n1C (centres undefined)
inactive: [1] 4.55% | [2] 2.25% | [3] -6.35% | [4] 6.8% | [5] 7.85% | [6] 4.45%

CNn1c(-c2ccccc2)n[nH]c1=O
inactive: [1] 6.65% | [2] 2.85% | [3] 11.4% | [4] 26.2% | [5] 6.45% | [6] 19.4%

N#Cc1[nH]cnc1O
inactive: [1] -9.6% | [2] -10.4% | [3] -11.4% | [4] 7.7% | [5] 17.4% | [6] -5.85%

CCOC(=O)/C(C=Nc1c(C)n(C)n(-c2ccccc2)c1=O)=C(/C)O
inactive: [1] 19.7% | [2] 10.7% | [3] 11.7% | [4] 27.5% | [5] 10.8% | [6] 23.6%

Nc1ncncc1Oc1ccccc1
inactive: [1] 8.25% | [2] -5.35% | [3] -0.2% | [4] -33.6% | [5] 4.05% | [6] -14.4%

Cc1ccc(C(=O)c2ccccc2Cc2cccc3ccccc23)c(C)c1
inactive: [1] 4.35% | [2] 6.6% | [3] 1.2% | [4] -13.7% | [5] 12.6% | [6] -14.5%

N#Cc1[nH]c(=O)n(-c2ccc(Cl)cc2)c1N
inactive: [1] -30.1% | [2] -58.6% | [3] -19% | [4] -11.3% | [5] -12.4% | [6] -33%

NC(=O)[C@H]1CC2CCC1C2 (some centres undefined)
inactive: [1] 6.75% | [2] -1.75% | [3] 3.4% | [4] 5% | [5] 11.3% | [6] 6%

NC1=NC(c2ccccc2)C2=C(N1)C(=O)N(Cc1ccccc1)C2 (centres undefined)
inactive: [1] 5.65% | [2] -6.25% | [3] -0.8% | [4] -18.9% | [5] -16.8% | [6] 3.15%

CS(=O)(=O)OCCCSCCSCCCOS(C)(=O)=O
inactive: [1] -4% | [2] -0.05% | [3] 3.1% | [4] -4.8% | [5] -11.2% | [6] -10.1%

C=C1C(=O)O[C@@H]2[C@H]3[C@H](C)C(=O)C=C[C@]3(C)CC[C@@H]12
inactive: [1] 21.3% | [2] -24.9% | [3] 39% | [4] 13.4% | [5] 8.95% | [6] -23.6%

Cn1nnc(/N=C/c2ccccc2)n1
inactive: [1] 5.85% | [2] -8.1% | [3] -6.25% | [4] -19.1% | [5] 4.75% | [6] 11.4%

Cc1nn(C)c(=O)c2nn(-c3ccccc3)c(C)c12
inactive: [1] 19.6% | [2] 3.4% | [3] 14.8% | [4] 14.3% | [5] 20.8% | [6] 1.25%

O=C1OCCC1n1cc(F)c(=O)[nH]c1=O (centres undefined)
inactive: [1] 3.15% | [2] -5.3% | [3] -3.45% | [4] -39% | [5] -20.2% | [6] -2%

C[Si](C)(/C(=C/COCc1ccccc1)CCOC1CCCCO1)c1ccccc1 (centres undefined)
inactive: [1] -5.4% | [2] -6.95% | [3] -17.1% | [4] -10.9% | [5] 0.6% | [6] -27.4%

Cc1nc(-c2nc(C)c(C(=O)NN(C)C)s2)sc1C(=O)NN(C)C
inactive: [1] 28.4% | [2] -7.8% | [3] 23.2% | [4] 23.7% | [5] 3.1% | [6] 22%
